Pf growth 96h – Primary qHTS for delayed death inhibitors of the malarial parasite plastid, 96 hour incubation; P. falciparum luciferase reporter growth, 96 h; Potency, µM (series often up to 28.7 µM), hits mostly inhibitors; 320,000 compounds, 6.9% hits; AID 504834, 2011; active = well fitted inhibition curve with a large enough effect; inconclusive = small, poorly fitted or top-dose-only effect, or another doubt; inactive = no such curve, though single readings can be large or run the other way
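Parasite growth measured via integrated firefly luciferase reporter in P. falciparum. Infected erythrocytes at 2% hematocrit, 0.05% parasitemia final were treated 96 hours at 37 C under 5% CO2, and luminescence was read.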
NS1 inh – qHTS Assay for Inhibitors of Influenza NS1 Protein Function | Potency, µM (titrated, usually from 46.1 µM) | 270,000 compounds, 0.4% hits | AID 2326, 2010; also: actives are rising curves; nearly all actives have a fitted effect of over 50% in size
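A cell-based growth assay was used: compounds that relieve NS1-induced slow growth of budding yeast raise OD600. Assay medium was yeast nitrogen base with ammonium sulphate and -URA supplement, pH 6.0, with 2% galactose.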
Shiga inhibitor – A qHTS for Small Molecule Inhibitors of Shiga Toxin | 290,000 compounds, 9.2% hits | inhibition, % at 38.7 µM | Vero cells, Shiga toxin protein synthesis inhibition reporter | AID 2315, 2010; in the data active = inhibition mostly above about 28%, no sharp cut-off; inactive = mostly below about 43%
Pf growth 48h – Primary qHTS for delayed death inhibitors of the malarial parasite plastid, 48 hour incubation; P. falciparum luciferase growth in erythrocytes, 48 h; Potency, µM (doses to about 28.7 µM), hits mostly inhibitors; 310,000 compounds, 5.9% hits; AID 504832, 2011; active = well fitted inhibition curve with a large enough effect; inconclusive = small, poorly fitted or top-dose-only effect, or another doubt; inactive = no such curve, though single readings can be large or run the other way
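Erythrocytes infected with P. falciparum carrying an integrated firefly luciferase reporter (2% hematocrit, 0.1% parasitemia final) were exposed to compounds in RPMI 1640 with 0.5% Albumax at 37 C, 5% CO2. Growth inhibition was scored as reduced luminescence.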
CHX counter – Cycloheximide Counterscreen for Small Molecule Inhibitors of Shiga Toxin | max response, % | cell reporter, cycloheximide protein synthesis inhibition counterscreen | 300,000 compounds, 12% hits; in the data active = max response mostly above about 13%, no sharp cut-off; inactive = mostly below about 14%; also: read at 38.3 µM for the half of the compounds with a filed dose
SARS PLpro yeast – qHTS of Yeast-based Assay for SARS-CoV PLP; S. cerevisiae expressing SARS-CoV PLpro, growth rescue; Potency, µM (highest dose often 32.9 µM), usual class: activators; 330,000 compounds, 0.19% hits; also: nearly all actives have a fitted effect of over 55% in size
Numbers stand for hits; 0 = inactive; ? = inconclusive; - = no result given; [ ] = dose if it differs, or a comment. Sampled rows, rich in hits. Any-hit rate of the full collection: about 21%. Unless noted, calls follow the shape of the full dose curve.

SMILES | Pf growth 96h | NS1 inh | Shiga inhibitor | Pf growth 48h | CHX counter | SARS PLpro yeast
CN(CC(=O)Nc1ccccc1C(F)(F)F)C(=O)c1ccc(-c2ccc(Cl)cc2)o1 | 2.62µM | - | - | 2.94µM | - | 0
Cc1ccc(S(=O)(=O)CC(=O)c2cc(C)c(OC(=O)N(C)C)c(C)c2)cc1 | 0 | - | 0 | ? | 0 | 0
COc1cc(C(=O)OCC(=O)Nc2ccccc2C(=O)NC2CC2)c([N+](=O)[O-])cc1OC | ? | - | - | 0 | - | 0
N#CNC(N)=Nc1ccc(Cl)cc1 | - | 0 | - | - | - | -
C/C(=N\NC(=O)c1ccccc1)c1ccc(N2CCOCC2)cc1 | 0 | 0 | 54 | - | 58 | 0
Cc1c(OC(C)C(=O)NCc2ccccn2)ccc2c3c(c(=O)oc12)CCCC3 (stereo not drawn) | 1.7µM | 0 | 0 | ? | 0 | ?
c1cc(C(c2nnnn2C2CCCC2)N2CCOCC2)ccn1 (stereo not drawn) | 0 | 0 | 0 | 0 | 0 | 0
CC(=O)N1c2ccc(S(=O)(=O)N3CCCC(C(=O)N4CCCCC4)C3)cc2CC1C (stereo not drawn) | 10µM | 0 | 0 | ? | 0 | 0
O=C(NC(=S)NCc1ccc(-c2nc3ccccc3s2)cc1)c1ccco1 | 15µM | 0 | 64 | 0 | 30 | 0
CCN(CC)C(=O)[C@H]1CC(CC(=O)NCc2ccc(OC)c(OC)c2)C(=O)N2CCc3c([nH]c4ccc(OC)cc34)[C@]12C (stereo partly drawn) | - | - | - | - | - | 0
Cc1ccc(N2C(=O)CC(Sc3ccccc3C(=O)O)C2=O)cc1C (stereo not drawn) | 0 | 0 | 0 | 0 | 0 | 0
CCN(CC)c1ccc(C=C2C(=O)OC3(CCCCC3)OC2=O)cc1 | 0 | - | 0 | 0 | 0 | 0
O=C1N=C(N2CCN(c3cccc4ccccc34)CC2)S/C1=C/c1cccs1 | 9.3µM | 0 | 0 | 8.3µM | 0 | 0
COc1ccc(CNC(=O)C2CCCN(c3nn4c(=O)cc(C)nc4s3)C2)cc1 (stereo not drawn) | 9.3µM | 0 | 0 | 0 | 0 | 0
O=C(NCc1ccccn1)c1cn(-c2ccccc2)nc1-c1ccc(Cl)cc1 | 0 | 0 | 0 | ? | 0 | 0
CC(C)[C@H](NC(=O)c1nn(Cc2ccccc2)c(=O)c2ccccc12)C(=O)O | 0 | 0 | 0 | 0 | 0 | 0
CCCCn1c(NC(=O)C2CCCCC2)nc2ccccc21 | - | 0 | 0 | ? | 0 | 0
Cc1ccc(NC(=O)C2C(=O)N(CCO)C3(C)CC2c2ccccc2O3)cc1 (stereo not drawn) | 0 | 0 | 0 | 0 | 22 | 0
COc1ccc(NC(=O)/C(=C\c2ccc3c(c2)OCO3)NC(C)=O)cc1 | 0 | 0 | 67 | 0 | 59 | 0
Cc1ccc(-c2csc(NC(=O)C3CCN(S(=O)(=O)c4cccs4)CC3)n2)cc1 | 12µM | 0 | 0 | ? | 0 | 0
O=C(CSc1nc2ccccc2[nH]1)c1c[nH]c2ccccc12 | 0 | 0 | 71.9 | 0 | 29.2 | 0
Cc1ccc2c(Cl)c(C(=O)Nc3ccc4c(c3)OCO4)sc2c1 | 0 | 0 | 90.5 | 0 | 19.2 | 0
CSCCC(NC(=O)c1ccccc1Br)C(=O)N1CCCC(C(F)(F)F)C1 (stereo not drawn) | 0 | 0 | 0 | 0 | 0 | 0
Cc1ccccc1-c1ccc(Nc2ccc(N3CCOCC3)cc2)nn1 | 0 | 0 | 0 | ? | 29.4 | 0
O=C(O)c1ccc(-n2nc(C(F)(F)F)c3c2CCCC3)cc1 | ? | 0 | 0 | 0 | 0 | 0
SMILES | Pf growth 96h | NS1 inh | Shiga inhibitor | Pf growth 48h | CHX counter | SARS PLpro yeast
O=C(CSc1nc2ccccc2o1)c1ccc2c(c1)OCCO2 | - | 0 | 98.1 | 0 | 39.6 | 0
Cc1cc(C)c[n+](C(C)C(=O)c2ccc(-c3ccccc3)cc2)c1 (stereo not drawn) | 0 | 0 | 0 | 1.3µM | 0 | 0
Cc1ccnc(NC(=O)Cc2ccc(-c3ccccc3)cc2)c1 | 0 | 0 | 79.6 | 0 | 72.2 | 0
CCc1nn(CC(=O)N2CCN(c3ccc(F)cc3)CC2)c(=O)c2cc3occc3n12 | 0 | 0 | 0 | 0 | 0 | 0
Cc1ccc(NC(=O)CSc2nncs2)cc1Cl | 0 | - | - | 0 | - | 0
Cc1ccc(SCC(=O)N(C)CC(=O)Nc2cccc(F)c2)c(C)c1 | 0 | - | - | 0 | - | 0
FC(F)(F)c1ccccc1-n1ccnc1 | 0 | 0 | - | ? | - | -
Cc1cc(=S)c2ccccc2[nH]1 | 0 | 0 | 0 | 0 | 0 | 0
O=C(Nc1ccc(S(=O)(=O)N2CCOCC2)cc1)c1cc(-c2ccccc2O)n[nH]1 | ? | 0 | 0 | 10µM | 0 | 0
O=c1c(C=NCCN2CCNCC2)c(O)n(C2CCCCC2)c(=O)n1C1CCCCC1 | ? | 0 | 0 | 13.1µM | 0 | 0
S=C(NCCC(c1ccccc1)c1ccccc1)Nc1ccc(Cl)cc1 | 0 | 0 | 0 | 0 | 0 | 0
O=S(=O)(NCCSc1nnnn1-c1ccccc1)c1cccs1 | 0 | 0 | 43.1 | 0 | 33.4 | 0
Cc1ccc(C(C)c2c(C)c([N+](=O)[O-])cc(C)c2[N+](=O)[O-])cn1 (stereo not drawn) | 0 | 0 | 0 | ? | 0 | 0
CCn1cc(CN2CCC(C(=O)Nc3cccc(-c4cccc(OC)c4)c3)CC2)cn1 | 0 | 0 | 0 | 0 | 0 | 0
COc1ccc([C@H]2CC(=O)c3c(O)cc(O)cc3O2)cc1O | 0 | 0 | 0 | 0 | 23 | 0
Cc1cc(NC2CCCC2)n2nc(C)c(-c3ccccc3)c2n1 | ? | 0 | 0 | ? | 29 | 0
O=C(NCC1CCCCC1)c1ccc([N+](=O)[O-])cc1 | 0 | 0 | 0 | 0 | 0 | 0
CC1CCN(S(=O)(=O)c2cccc(C(=O)Oc3ccc([N+](=O)[O-])cc3)c2)CC1 | ? | 0 | 0 | 0 | 0 | 0
O=C(CSc1ncn[nH]1)NCCCc1ccccc1 | - | ? | 0 | 0 | 0 | 0
Cc1ccc(-c2cc(C(=O)NCCN3CCOCC3)no2)cc1 | - | 0 | 25.0 | 0 | 15.1 | 0
Cc1ccc(NC(=O)[C@@H](C)NC(=O)[C@@H]2Cc3ccccc3CN2)cc1 | 0 | 0 | 0 | 0 | 24.1 | 0
COc1ccccc1-c1cn[nH]c1-c1ccc(OCc2ccccc2)cc1O | 3.7µM | 0 | 0 | 6.57µM | 0 | 0
Cc1cc(C)c(Cc2c(C)nc3c(C(=O)NCc4ccco4)cnn3c2C)c(C)c1 | 12µM | 0 | 0 | - | 0 | 0
Cc1ccc(NC(=O)[C@@H](CC(C)C)NC(=O)[C@@H]2Cc3ccccc3CN2)cc1 | 0 | 0 | 61.4 | 0 | 0 | 0
CCC1=C(OC(=O)N(CC)CC)N2C(=O)OC(=NCc3ccccc3)[C@]2(C)[C@H]2C1=CC[C@H]1C(=O)N(c3ccccc3)C(=O)[C@H]12 | 8.3µM | 0 | 0 | 7.4µM | 0 | 0
FC(F)(F)c1ccc(/C=N/N2CCN(Cc3ccccc3)CC2)cc1 | 0 | 0 | 0 | 0 | 0 | 0
O=c1c2ccccc2nc(SCc2cccc(F)c2)n1-c1cccc(S(=O)(=O)N2CCCC2)c1 | 6.57µM | 0 | 0 | ? | 0 | 0
COc1ccc(Oc2cc(F)nc(N)n2)cc1 | 0 | 0 | 0 | 0 | 0 | 0
CCC(C(=O)Nc1nnc(-c2ccco2)s1)c1ccccc1 (stereo not drawn) | 12µM | 0 | 0 | 0 | 0 | 0

Source: PubChem BioAssay (National Center for Advancing Translational Sciences (NCATS))
